# KB-V1 cytotox – KB-V1 MDR subline cytotoxicity; KB-V1 MDR cells viability, CellTiter-Glo, 72 h; Potency, µM (series often up to 46.1 µM), actives largely listed as cytotoxic; 400,000 tested, 3.4% active; AID 1347076; note: % is set by controls: 0 for no effect and ±100 for the full control effect; nearly all actives have a fitted effect of over 60% in size
#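 Following 72 h at 37 degrees C with compound, KB-V1 cell viability was read by CellTiter-Glo luminescence, medium being phenol-red-free DMEM plus 10% FBS; concentration-response parameters came from normalized, curve-fitted qHTS data.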
# KB-3-1 cytotox – KB-3-1 parental cell cytotoxicity; KB-3-1 viability, CellTiter-Glo ATP luminescence, 72 h; Potency, µM (titrated, usually from 46.1 µM), usual class: cytotoxic; 400,000 tested, 1.4% active; note: % is set by controls: 0 for no effect and ±100 for the full control effect; nearly all actives have a fitted effect of over 60% in size
#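 Cytotoxicity in the drug-sensitive parental line KB-3-1 was scored as loss of CellTiter-Glo luminescence following 72 h incubation with compound. Values come from curve fitting of normalized concentration-response data.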
# HepG2 viability – kills HepG2 cells in TGF-b inhibitor counter-screen; HepG2 CAGA-GFP viability, ATP luminescence, 18 h; Potency, µM (titrated, usually from 46.1 µM), inactives show top-dose activity change, negative = cytotoxicity, most hits filed as cytotoxic; 410,000 tested, 0.76% active; AID 588856
#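 HepG2 CAGA-GFP cells (1000/well, DMEM with 1% FBS) received compound, then TGF-beta at 500 pg/mL final, and were incubated 18 hours at 37 degrees C. Viability was read by CellTiter-Glo luminescence. Media-only wells were set as complete cell-killing and DMSO as no toxicity.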
# S2 tox – reduces viability in counter-screen for ATXN expression inhibitors. S2 cells (HEK-293 line with an ATXN2-luciferase reporter) viability, CellTiter-Fluor protease fluorescence, 24 h. Potency, µM (highest dose often 56.7 µM), actives largely listed as cytotoxic. 400,000 tested, 0.49% active; note: nearly all actives have a fitted effect of over 40% in size
# TGFb SMAD3 inh – blocks TGF-b signaling; Potency, µM (top dose mostly 46.1 µM), inactives show at the top dose activity, negative = inhibition, actives largely listed as inhibitors; 410,000 tested, 1.2% active; AID 588855; HepG2 CAGA-GFP TGF-b/SMAD3 reporter, GFP fluorescence, 18 h; TGF-beta stimulated, 500 pg/mL final; note: % is set by controls: 0 for no effect and ±100 for the full control effect; nearly all actives have a fitted effect of over 65% in size
#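 Smad-responsive CAGA-GFP expression was quantified in HEPG2 cells exposed to compounds and 500 pg/mL final TGF-beta for 18 h at 37 degrees C; unstimulated wells defined full inhibition.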
# ATXN2 expr inh – inhibitors of ATXN2 expression; HEK-293 ATXN2-luciferase reporter, luminescence, 24 h; Potency, µM (doses to about 57 µM), for inactives: at the top dose activity change, negative = inhibition, most hits filed as inhibitors; 360,000 tested, 0.72% active; note: % is set by controls: 0 for no effect and ±100 for the full control effect; nearly all actives have a fitted effect of over 55% in size
#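 ATXN2-luciferase reporter cells (luciferase flanked by upstream and downstream ATXN2 gene portions) were treated 24 h at 37 °C with compounds at up to 57 uM. SteadyGlo luminescence gave expression; GF-AFC fluorescence gave viability.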
# Active calls of the source: *; i = inactive; ? = inconclusive; / = no result shown; ! = not confirmed by another sample; [ ] = remark or other dose. Only some compounds are listed: those with a hit (about 5.9% of all), similar ones and a draw of the others. Calls come from the whole dose curve; as a rule, active = well fitted curve in the direction sought with a large enough effect; inconclusive = small, poorly fitted or top-dose-only effect, or another doubt; inactive = no such curve, though single readings can be large; an effect the other way counts as inactive or inconclusive. Potency is the fitted concentration of half-maximal effect.
SMILES,KB-V1 cytotox,KB-3-1 cytotox,HepG2 viability,S2 tox,TGFb SMAD3 inh,ATXN2 expr inh
COc1cccc(/C=N/NC(=O)CNC(=O)C2COc3ccccc3O2)c1O (centres undefined),i,?,-4.2%,i,-14.4%,8.91µM*
COc1ccc(C(O)c2nc(-c3cccc(C(F)(F)F)c3)cs2)cc1 (centres undefined),i,i,-42.5%,?,?,?
CCCCCCCCCCCCCCCC[n+]1ccc(/C=C/c2c[nH]c3ccccc23)c2ccccc21,?,?,-46.3%,/,?,/
CCOC(=O)c1sc(NC(=O)Nc2ccccc2)cc1C,?,?,-87.3%,?,?,125.9%
O=C(/C=C/c1cccs1)Nc1nc(-c2ccccc2)cs1,14.6µM*,?,-10.6%,?,-27.6%,-33.2%
Cc1ccc(-c2cc(C(=O)Nc3nccs3)c3ccccc3n2)o1,7.31µM*,i,-1.2%,i,-1.6%,10.5%
CC(=O)Nc1cc(C(=O)Nc2ccc3c(c2)N(C)C(=O)c2ccccc2S3)ccc1C,?,4.11µM*,-1.5%,?,?,3.3%
CC1=Nc2cc(C(=O)NCCCN3CCOCC3)ccc2Sc2c(C)ccc(C)c21,?,?,-29.7%,i,?,2.1%
CCC(CC)NC(=O)c1cccc(Oc2ccccc2)c1,23.1µM*,i,1.2%,i,-1.7%,3.5%
COc1ccccc1/C=C/C(=O)Oc1cccc2cccnc12,i,i,10µM*,?,7.94µM*,/
CC(=O)N1CCN(c2ccc(OCc3nn(C)c(C)c3-c3cccc4c(CCCOc5cc(C)c(Cl)c(C)c5)c(C(=O)O)n(Cc5cccnc5)c34)cc2)CC1,/,/,/,/,/,11.1%
Cc1ccc(Nc2nc3ccc(C)cc3nc2-n2nc(C)cc2C)c(C)c1,i,i,6.9%,i,20.1%,4.5%
COc1ccccc1CNC(=O)Nc1nc(C(N)CCc2ccccc2)cs1 (centres undefined),i,?,12.6µM*,/,?,?
CC1CCN(C(=O)C(C)Sc2nc(-c3ccccc3)cc(C(F)(F)F)n2)CC1 (centres undefined),?,?,4.1%,i,15.8µM*!,-22.8%
CC1CCN(S(=O)(=O)c2ccc(Cl)cc2)CC1,i,i,-0.1%,i,-1.8%,-1.2%
COCCCNCCCOc1ccc(Cl)cc1C(C)(C)C,25.9µM*,?,15.8µM*,?,?,?
CN(C)c1ccc(/C=C/c2cc3ccccc3cn2)cc1,i,1.46µM*,-45.0%,/,11.2µM*,/
CCOC(=O)c1ccc(NC(=O)CN2C(=O)c3cccnc3Oc3ccc(Cl)cc32)cc1,i,i,-24.7%,/,?,/
C=CCc1c(C)nc2nc(SCC(=O)Nc3ccccc3CC)nn2c1C,/,/,-23.8%,/,-21.5%,/
Cc1cnc(NC(=O)c2cccs2)s1,?,?,-23.1%,i,-21.6%,32.4%
CCOC(=O)c1cc(NC(=O)C2C3CCC(O3)C2C(=O)O)cc(C(=O)OCC)c1 (centres undefined),23.1µM*,i,-20.4%,i,-8.4%,-3.9%
O=C(NCCc1nnc2n1CCN(Cc1ccc(F)cc1)CC2)c1ccc(F)cc1,/,/,/,i,/,/
O=C(COC(=O)c1cccs1)Nc1nc(-c2ccccc2)cs1,i,i,0.7%,i,2.0%,19.4%
CCOC(=O)c1ccc(NC(=O)c2ccc3c(c2)NC(=O)c2ccccc2S3)cc1,?,i,-25.1%,?,-28.2%,-19.6%
CCOc1cc(C(=O)NCc2ccncc2)cc(OCC)c1OCC,7.31µM*,i,2.5%,i,-15.4%,0.5%
SMILES,KB-V1 cytotox,KB-3-1 cytotox,HepG2 viability,S2 tox,TGFb SMAD3 inh,ATXN2 expr inh
CCn1c2ccccc2c2cc(/C=N/NC(=O)c3cccc(C)c3)ccc21,5.8µM*,?,-42.9%,i,-8.0%,?
COc1ccc(C2=NCCn3nc4cc([N+](=O)[O-])ccc4c32)cc1,i,i,-3.0%,i,-10.4%,-1.5%
COc1ccc(Nc2cc(C(=O)NCCCN(C)C3CCCCC3)c3ccccc3n2)c(OC)c1,i,i,-75.3%,31.6µM*,?,-36.5%
COc1ccccc1CNC(=O)c1cn(C)c2ccc(S(=O)(=O)N(C)C3CCCCC3)cc2c1=O,i,i,-23.8%,?,-0.9%,-0.8%
CC=C1NC(=O)[C@H]2CSSCCC=C[C@H](CC(=O)N[C@H](C(C)C)C(=O)N2)OC(=O)[C@H](C(C)C)NC1=O,/,/,/,/,/,5.3%
CCC(=NC(C)c1ccccc1)c1c(O)n(C)c(=O)n(C)c1=O (centres undefined),2.59µM*,?,-17.4%,i,-10.4%,-25.1%
Cc1cccc2cc(CN(CC3CCCO3)C(=O)c3ccccc3F)c(N(C)C)nc12 (centres undefined),/,/,/,i,/,/
CC=C1COC(C(=O)NCCOCCO)(C(F)(F)F)C=C1C=C(C)C (centres undefined),/,/,-20.7%,/,?,/
Oc1cccc2ccc(Nc3ccccn3)nc12,?,5.8µM*,5.62µM*,/,?,0.0%
CCC(Oc1ccccc1)C(=O)Nc1ccc(O)c(-c2nc3cc(C)ccc3o2)c1 (centres undefined),/,/,-5.0%,/,/,/
Fc1ccc(C2CC(c3cccs3)=NN2C(=S)Nc2ccccc2)cc1 (centres undefined),20.6µM*,i,-1.9%,i,-11.2%,-3.9%
CCN1C(=NCc2cccc(C(F)(F)F)c2)N[C@@H](c2cccc(C(F)(F)F)c2)C(C(=O)OC)=C1C,?,?,-105.7%,/,3.55µM*,/
Cc1ccccc1CSc1nnc(-c2cccs2)n1Cc1ccco1,5.8µM*,i,-28.4%,i,?,-10.9%
COc1cccc(CN2C(=O)CCC2(C)C(=O)NC2CCCCC2)c1 (centres undefined),i,i,-3.5%,i,-3.4%,2.1%
COc1ccc(OC)c(N2C(=O)CC(Cc3cc(C)cc(C)c3)C2=O)c1 (centres undefined),?,6.51µM*,-2.4%,i,-2.6%,-8.7%
Cc1nc2cc(NC(=O)[C@@H]3C[C@@H](Sc4ccccn4)CN3Cc3cccc(F)c3)ccc2s1,/,/,/,i,/,/
Cc1oc(-c2ccc(Cl)cc2)nc1CN1CCCC(C(=O)NCc2cccnc2)C1 (centres undefined),2.31µM*,2.59µM*,-20.9%,?,?,-13.1%
C/C(=N\Nc1nc(N2CCOCC2)nc(N2CCOCC2)n1)c1cccs1,i,i,4.2%,i,11.8%,-29.2%
COc1cc(F)ccc1-c1csc(C(O)(c2ccccc2)C(F)(F)F)n1 (centres undefined),i,i,22.4µM*,?,?,?
COc1ccc2c(c1)CC(C(=O)NCCN1CCN(c3cccc(C)c3C)CC1)CO2 (centres undefined),i,i,-27.7%,i,-4.9%,-6.8%
C(=N\Nc1nc(-c2ccccn2)nc2ccccc12)/c1ccccc1,/,/,-35.4%,/,1.78µM*,/
CC(C)Cc1nc2oc3c(Cl)ncnc3c2c2c1CCCC2,i,i,4.8%,?,16.8%,31.6µM*

# Screening results as filed in PubChem BioAssay.
